{"source": "PubChem BioAssay (NCI)", "note": "This is part of a sample that, as a whole, favours compounds with a hit. Of some 83,000 tested, about 20% had one in any assay.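 Single-concentration screen, 48 h exposure, 96-well plates. Endpoint: percent growth. Below 10 = active.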 Values without a mark were called inactive. The source made the active and inactive calls.", "data": [{"system": "HCC-2998 colon", "experiment": "NCI-60 one-dose screen, 48 h (100 = growth as untreated, 0 = no growth, -100 = all killed)", "settings": "10 µM unless noted", "values": [{"molecule": "O=C(/C=C1\\C(=O)N(Cc2ccccc2)c2ccccc21)c1cc2ccccc2oc1=O", "growth": "113%"}, {"molecule": "COc1ccc(NC(=O)Cn2c(/C=C/c3cccc(Br)c3)nc3ccccc3c2=O)cc1", "growth": "84.5%"}, {"molecule": "O=c1ccc(Cn2c(C(F)(F)F)cc3c(Cl)ncnc32)c[nH]1", "growth": "40.4%"}, {"molecule": "CCCCC[C@@H]1C/C=C(\\C)[C@@H](O)C(C)(C)C(=O)[C@@H](C)/C=C(\\C)[C@@H]2C[C@H](O)C[C@](O)(CC(=O)O1)O2", "growth": "57.1%"}, {"molecule": "COc1cc(NC(=O)CSc2nnc(-c3ccc(-c4nc5ccc(Cl)cc5[nH]4)cc3)o2)cc(OC)c1OC", "growth": "68.9%"}, {"molecule": "Cc1ccc(C2CC(c3ccc(S(=O)(=O)NCCNc4nc(N(C)C)nc(N5CCOCC5)n4)cc3)=Nc3c(N)nc(N)nc3N2)cc1", "note": "(configuration not stated)", "growth": "47.9%"}, {"molecule": "CCCCNC(=S)Nc1ccc(OCc2nc3ccc(Cl)cc3[nH]2)cc1", "growth": "3.65% (active)"}, {"molecule": "Nc1nn2c(-c3cc4cc(Br)ccc4oc3=O)ccnc2c1N=Nc1ccc(S(N)(=O)=O)cc1", "growth": "54.8%"}, {"molecule": "OCCn1cc(-c2nc3ccc4[nH]ncc4c3c3c2CCCC3)cn1", "growth": "54%"}, {"molecule": "CN(C)CCCc1ccc(Nc2cnn(C)c(=O)c2Cl)cc1", "growth": "118%"}, {"molecule": "Nc1cc2ccccc2c(=O)n1NC(=O)c1ccccc1", "growth": "120%"}, {"molecule": "Cn1cc(-c2cc(N)n3nc(-c4c[nH]c5ccccc45)cc3n2)c2cc(Cl)ccc21", "growth": "-80% (active)"}, {"molecule": "O=C(NC(=S)N1CCN(c2ncnc3c2cnn3-c2ccccc2)CC1)c1ccc(Br)cc1", "growth": "90.5%"}, {"molecule": "O=C(N/N=C/c1ccc(B(O)O)s1)c1[nH]c2ccc(Br)cc2c1-c1ccccc1", "growth": "-97.7% (active)"}]}, {"system": "KM12 colon", "experiment": "NCI-60 one-dose screen, 48 h (100 = growth as untreated, 0 = no growth, -100 = all killed)", "settings": "10 µM unless noted", "values": [{"molecule": "CCCCNc1ccc2c3c(cccc13)C(=O)N(c1cccc(-c3nn(-c4ccccc4)cc3-c3nc4ccccc4s3)c1)C2=O", "growth": "108%"}, {"molecule": "COc1ccc(-c2cc(-c3cc(OC)c(OC)c(OC)c3)[nH]c(=O)c2C#N)cc1", "growth": "75.8%"}, {"molecule": "COc1cc(C2CC(c3ccc(Cl)cc3)=Nc3c(N)nc(N)nc3N2)ccc1Oc1nc(Nc2ccc(F)cc2)nc(N(C)C)n1", "note": "(configuration not stated)", "growth": "32%"}, {"molecule": "O=C(O)CC1S/C(=N/N=C/c2nc3ccccc3s2)NC1=O", "note": "(configuration not stated)", "growth": "90.6%"}, {"molecule": "Cc1ccc(S(=O)(=O)N(CCn2ccnc2[N+](=O)[O-])CCn2ccnc2[N+](=O)[O-])cc1", "growth": "105%"}, {"molecule": "N#CCc1nnc(NC(=O)c2ccc(-n3c(=O)[nH]c4ccccc4c3=O)cc2)s1", "growth": "121%"}, {"molecule": "O=C(N/N=C/c1ccc(Br)o1)c1[nH]c2ccc(Br)cc2c1-c1ccccc1", "growth": "-1.58% (active)"}, {"molecule": "COc1ccc(N=Nc2c(N)nn3c(-c4ccc([N+](=O)[O-])cc4)ccnc23)cc1", "growth": "102%"}, {"molecule": "Cn1cc(-c2cc(N)n3nc(-c4c[nH]c5ccc(Cl)cc45)cc3n2)c2cc(Br)cnc21", "growth": "-68.8% (active)"}, {"molecule": "CN1C(=O)C2(C(C#N)=C(c3ccc(Cl)cc3)Nc3c2c(-c2ccccc2)nn3-c2ccccc2)c2ccccc21", "note": "(configuration not stated)", "growth": "94.9%"}, {"molecule": "Cc1nn(-c2ccccc2)c2nc(C)n(C(=O)N/N=C/c3ccccc3)c(=O)c12", "growth": "99.4%"}, {"molecule": "CN1CCN(CCS(=O)(=O)Nc2cc(-c3ccc4ncnc(Nc5ccc(F)c(Cl)c5)c4c3)cnc2Cl)CC1", "growth": "46.4%"}, {"molecule": "COc1cc(C2CC(c3ccc(C(F)(F)F)cc3)=Nc3c(N)nc(N)nc3N2)ccc1Oc1nc(Nc2ccc(F)cc2)nc(N(C)C)n1", "note": "(configuration not stated)", "growth": "32.6%"}, {"molecule": "COc1ccc2[nH]c(=O)c(CSc3ccccc3Nc3nccc(-c4ccc5c(c4)OCO5)n3)cc2c1", "growth": "89.7%"}, {"molecule": "Cc1cc(=O)oc2cc(OCC(O)CNN3C(=O)c4cccc5c(N6CCN(C)CC6)ccc(c45)C3=O)ccc12", "note": "(configuration not stated)", "growth": "90.8%"}, {"molecule": "CC[C@]12C=CCN3CC[C@]4(C(=C(C(=O)OC)C1)Nc1cc(OC)c([C@@H]5[C@H]6O[C@H]6[C@@]6(CC)CC(C(=O)OC)=C7Nc8cc(OC)ccc8[C@@]78CCN5[C@@H]68)cc14)[C@@H]32", "growth": "49.6%"}, {"molecule": "C#CCCCNCCNc1ccnc2cc(Cl)ccc12", "growth": "91.3%"}, {"molecule": "CCOC(=O)/C(F)=C/C1CC1C(c1ccccc1)c1ccccc1", "note": "(configuration not stated)", "growth": "83.5%"}, {"molecule": "S=C(NCCc1ccccc1)Nc1ccc(OCc2nc3ccc(Cl)cc3[nH]2)cc1", "growth": "18.6%"}, {"molecule": "Cc1ccc(C(=O)C[n+]2cccc3c4ccccc4ccc32)cc1", "growth": "25.7%"}, {"molecule": "CCCn1c(NC(=O)c2cccc(C(N)=O)c2)nc2cc(CN3CCCCC3)ccc21", "growth": "22.8%"}, {"molecule": "CCC(=O)c1c2c(c3ccc4c5ccccc5ccc4n13)C(=O)c1ccccc1C2=O", "growth": "68.9%"}, {"molecule": "O=C1/C(=C/c2cnc(-c3ccccc3)s2)SC(=S)N1Cc1ccc2c(c1)OCO2", "growth": "99.7%"}, {"molecule": "O=c1[nH]c2ccccc2cc1COc1ccc(Nc2nccc(-c3ccc(Cl)cc3)n2)cc1", "growth": "99.3%"}, {"molecule": "O=C(/C=C1\\C(=O)N(Cc2ccccc2)c2ccccc21)c1cc2ccccc2oc1=O", "growth": "91.2%"}, {"molecule": "COc1ccc(NC(=O)Cn2c(/C=C/c3cccc(Br)c3)nc3ccccc3c2=O)cc1", "growth": "87.7%"}, {"molecule": "O=c1ccc(Cn2c(C(F)(F)F)cc3c(Cl)ncnc32)c[nH]1", "growth": "105%"}, {"molecule": "CCCCC[C@@H]1C/C=C(\\C)[C@@H](O)C(C)(C)C(=O)[C@@H](C)/C=C(\\C)[C@@H]2C[C@H](O)C[C@](O)(CC(=O)O1)O2", "growth": "44.6%"}, {"molecule": "COc1cc(NC(=O)CSc2nnc(-c3ccc(-c4nc5ccc(Cl)cc5[nH]4)cc3)o2)cc(OC)c1OC", "growth": "30.8%"}, {"molecule": "Cc1ccc(C2CC(c3ccc(S(=O)(=O)NCCNc4nc(N(C)C)nc(N5CCOCC5)n4)cc3)=Nc3c(N)nc(N)nc3N2)cc1", "note": "(configuration not stated)", "growth": "47.9%"}, {"molecule": "CCCCNC(=S)Nc1ccc(OCc2nc3ccc(Cl)cc3[nH]2)cc1", "growth": "29.3%"}, {"molecule": "Nc1nn2c(-c3cc4cc(Br)ccc4oc3=O)ccnc2c1N=Nc1ccc(S(N)(=O)=O)cc1", "growth": "48.3%"}, {"molecule": "OCCn1cc(-c2nc3ccc4[nH]ncc4c3c3c2CCCC3)cn1", "growth": "18.8%"}, {"molecule": "CN(C)CCCc1ccc(Nc2cnn(C)c(=O)c2Cl)cc1", "growth": "111%"}, {"molecule": "Nc1cc2ccccc2c(=O)n1NC(=O)c1ccccc1", "growth": "97.7%"}, {"molecule": "Cn1cc(-c2cc(N)n3nc(-c4c[nH]c5ccccc45)cc3n2)c2cc(Cl)ccc21", "growth": "-70.5% (active)"}, {"molecule": "O=C(NC(=S)N1CCN(c2ncnc3c2cnn3-c2ccccc2)CC1)c1ccc(Br)cc1", "growth": "92.5%"}, {"molecule": "O=C(N/N=C/c1ccc(B(O)O)s1)c1[nH]c2ccc(Br)cc2c1-c1ccccc1", "growth": "-36.5% (active)"}]}]}
